An excerpt weighted towards active compounds, which were near 3.4% of everything screened.
MITF inh: inhibitors of human MITF; 650,000 compounds, 0.91% hits; O75030; inhibition, % at 2.6 µM; AlphaScreen MITF homodimerization, bead proximity signal; in the data active = inhibition above about 50%;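 also: 0% = vehicle wells with protein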
TEAD-YAP block: TEAD-YAP interaction inhibition. inhibition, % at 9.12 µM. HEK-TIYL cells, TEAD-Gal4/YAP UAS-luciferase luminescence. AID 1259422. 640,000 compounds, 1.4% hits; in the data active = inhibition above about 32%;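 also: 0% = median of test compound wells and 100% = reference inhibitor wells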
FBW7 act: activators of human E3 ligase FBW7 | normalized activity (activation), % at 26.1 µM | 650,000 compounds, 0.13% hits | Q969H0 | AID 1259310 | AlphaScreen FBW7–phospho-cyclin E peptide binding, activator screen; in the data active = normalized activity above about 1.9%;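 also: purified mutant Fbw7 with reduced substrate affinity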
Target sequence (Q969H0 whole entry, looked up): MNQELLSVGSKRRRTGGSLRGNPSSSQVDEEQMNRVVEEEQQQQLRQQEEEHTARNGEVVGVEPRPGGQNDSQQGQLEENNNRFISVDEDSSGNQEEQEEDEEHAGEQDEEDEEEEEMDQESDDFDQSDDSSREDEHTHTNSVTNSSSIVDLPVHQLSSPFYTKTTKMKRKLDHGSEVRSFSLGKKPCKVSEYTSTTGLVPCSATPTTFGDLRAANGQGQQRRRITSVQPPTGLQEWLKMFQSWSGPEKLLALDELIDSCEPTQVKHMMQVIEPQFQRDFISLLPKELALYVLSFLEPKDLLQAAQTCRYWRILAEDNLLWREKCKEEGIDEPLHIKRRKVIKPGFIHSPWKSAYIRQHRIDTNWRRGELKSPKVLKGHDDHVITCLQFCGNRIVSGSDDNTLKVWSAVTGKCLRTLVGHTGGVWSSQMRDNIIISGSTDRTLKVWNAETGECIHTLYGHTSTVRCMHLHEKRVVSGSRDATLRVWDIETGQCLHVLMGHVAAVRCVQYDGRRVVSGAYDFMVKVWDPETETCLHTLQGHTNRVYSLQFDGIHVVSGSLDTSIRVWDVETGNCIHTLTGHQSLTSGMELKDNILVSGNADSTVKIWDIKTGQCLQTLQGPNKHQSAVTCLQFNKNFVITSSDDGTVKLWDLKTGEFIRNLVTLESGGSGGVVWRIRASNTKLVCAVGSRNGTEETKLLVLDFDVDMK
GPR151 ag: activators of human GPR151. Q8TDV0. PathHunter beta-arrestin GPR151 cells, luminescence. activation, % at 11.2 µM. 650,000 compounds, 1% hits. AID 1508602; in the data active = activation above about 4.9%;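 also: 0% = median of compound wells and 100% = cells with positive control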
MITF confirm: human MITF inhibition, confirmation. AlphaScreen MITF homodimerization, biotin/His-MITF beads. shares compounds with MITF inh. inhibition, % at 2.6 µM. 4,700 compounds, 16% hits;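 active = inhibition above a cutoff derived from the DMSO control wells, cut at about 28% in these data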;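 also: 0% = MITF dimer wells with DMSO only; inhibitors lower the bead chemiluminescence by keeping MITF from dimerizing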
AS interf DR: counter-screen: compounds optically interfering with AlphaScreen; shares compounds with MITF inh; AlphaScreen optical interference counterscreen, cell-free; IC50, µM; 480 compounds, 6% hits; AID 1259373; call rule not given here
AlphaScreen intf2: counter-screen: compounds optically interfering with AlphaScreen; 4,700 compounds, 7.6% hits; shares compounds with MITF inh; LysRS AlphaScreen counterscreen, signal interference, triplicate; inhibition, % at 2.6 µM;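 active = inhibition above a cutoff derived from the DMSO control wells, cut at about 30% in these data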
Numbers without * were called inactive; / = no result given.

SMILES	MITF inh	TEAD-YAP block	FBW7 act	GPR151 ag	MITF confirm	AlphaScreen intf2	others
Cc1ccccc1-n1c(C)nc2sc3c(c2c1=O)CCC3	6	7	0	-1	/	/
CC1=C/C(=C\c2c(O)[nH]c(=O)[nH]c2=O)C(C)=N1	2	8	-1	0	/	/
CCCCNC(=O)CCCCCn1c(=O)[nH]c2cc(OC)c(OC)cc2c1=O	-9	2	0	0	/	/
O=C(Cc1cccc2ccccc12)Nc1nnc(-c2ccncc2)o1	71*	2	0	0	52*	98*
Clc1ccc(CN2CCN(CC3CC4C=CC3C4)CC2)cc1 (configuration not stated)	26	-5	0	-1	/	/
O=C(N/N=C/c1c[nH]c2ccccc12)c1cc(-c2ccccc2)n[nH]1	-10	0	0	1	/	/
C=CCc1cccc(Cl)c1OCCCNCCN1CCOCC1	56*	9	0	0	5	20
CC(C)(C)c1cc(Cl)ccc1OCCCN1CCNCC1	76*	-1	0	0	1	4
COC(C)(C)CNC(=O)C1CCN(C2CCN(Cc3cccc(C)n3)CC2)CC1	81*	10	0	0	73*	4	AS interf DR=>6.5
COc1ccc(NC(=O)CN2C(=O)CC(c3ccco3)Sc3ccccc32)cc1OC (configuration not stated)	1	12	0	-1	/	/
COc1ccc(CN(C)CCc2ccccn2)cc1OCc1ccccc1	62*	-14	0	2	4	23
O=C(/C=C/c1ccc(-c2cccc(C(F)(F)F)c2)o1)c1ccco1	78*	-11	0	3	70*	29	AS interf DR=>6.6
CC(C)CC1=NN2C(=N)/C(=C/c3ccc(-c4ccc(C(=O)O)cc4)o3)C(=O)N=C2S1	-24	-3	0	0	/	/
O=C(NCCO)c1ccc2nc(-c3ccco3)c(-c3ccco3)nc2c1	74*	7	-1	-1	83*	24	AS interf DR=>6.5
CCCS(=O)(=O)N1CCN(Cc2ccccc2OCC)CC1	74*	7	0	-1	2	11
CSc1ccc(/C=C2\N=C(c3ccccc3Br)OC2=O)cc1	-6	13	0	-1	/	/
O=[N+]([O-])c1ccccc1CN1CCN(CC2CC3C=CC2C3)CC1 (configuration not stated)	67*	6	0	0	-2	-1
CCN1CCN(CCOc2cccc(Br)c2)CC1	68*	8	0	0	15	20
CCOC1=CC(c2ccc3c(c2)OCO3)CC(=O)c2c(C)oc(C)c21 (configuration not stated)	57*	12	0	0	42*	22	AS interf DR=>6.5
CCN1CCN(S(=O)(=O)c2ccc3c(c2)SCC(=O)N3)CC1	-2	7	0	1	/	/
Cc1ccc(/C(C#N)=C\c2ccco2)cc1	56*	-40	0	-1	42*	1	AS interf DR=>6.5
CCOC(=O)c1sc(NC(=O)C(C)Sc2nnc(CNC(=O)c3ccccc3F)n2C)c(C(=O)OCC)c1C (configuration not stated)	17	18	0	-1	/	/
CC(C)C[C@H]1NC(=O)[C@H]2CN(C(=O)NC3CCCCC3)CCN2C1=O	74*	12	0	-1	41*	-7	AS interf DR=>6.5
c1ccc(CN2CCN(Cc3ccncc3)CC2)cc1	80*	6	0	0	-8	0
O=C(O)c1cc(-n2cccc2)ccc1Cl	79*	1	-1	1	64*	-2	AS interf DR=>6.5
SMILES	MITF inh	TEAD-YAP block	FBW7 act	GPR151 ag	MITF confirm	AlphaScreen intf2	others
CCCNc1nc(OC)nc(-c2cccc(C(C)=O)c2)n1	-1	-19	0	1	/	/
C=CCc1cc(Cl)ccc1OCCOCCNCCOC	56*	3	0	1	42*	0	AS interf DR=>6.5
CC1Cc2ccccc2N1C(=O)c1ccc2c(c1)OCO2 (configuration not stated)	2	7	0	0	/	/
CCc1ccc(CN2CCC(C(=O)N3CCCC3)CC2)cc1	58*	-1	0	-1	14	19
O=C1c2cccnc2C(=O)N1c1ccc(Br)cc1	58*	7	-1	-2	6	20
COc1cc(OC)c(OC)cc1CN1CCN(Cc2ccncc2)CC1	80*	5	0	-1	1	11
CC1(Cc2ccc(S(C)(=O)=O)cc2)C(=O)Nc2ccc(F)cc21 (configuration not stated)	-10	6	0	0	/	/
O=c1nc2n(c3ccccc13)Cc1ccccc1-2	-1	10	0	2	/	/
Cc1ccc(-c2cc(=O)c3cc(Cl)ccc3o2)cc1	-9	-59	0	4	/	/
CCN(CC)c1ccc(/C=N\NC(=O)c2ccc(O)cc2)c(O)c1	16	-7	0	0	/	/
Cc1ccc(-c2cc(C(=O)NCc3cccnc3)[nH]n2)cc1	-5	-33	0	-1	/	/
COC(=O)CCCNc1nc(CN2CCN(c3ccc(OC)cc3)CC2)nc2ccccc12	-10	-12	0	0	/	/
COc1cc(NC(=O)c2ccc3nc(-c4cccs4)sc3c2)cc(OC)c1OC	25	-7	0	-1	/	/
CCN(CC(=O)Nc1ccc(OC)cc1)CC(=O)NC(C)(C)C	9	-2	0	-1	/	/
C#CCNc1c(C)c(C)nc2ncnn12	68*	6	0	0	8	16
COC(=O)c1c(N)sc(C(=O)Nc2ccccc2C)c1C	-22	24	0	-2	/	/
COC(=O)c1ccc(-n2c(C)cc(C(=O)COC(=O)c3ccccc3C=O)c2C)cc1	12	7	0	-1	/	/
CCc1nc(C)ccc1OCc1nc2ccncc2[nH]1	58*	6	0	0	20	25
CN(C)c1ccc(/C=C/CN2CCC(O)CC2)cc1	32	-8	0	0	/	/
O=C(Nc1cccnc1)Nc1cccc(F)c1	8	-7	0	-1	/	/
CCN1CCN(CC(=O)Nc2ccccc2)CC1	59*	2	0	1	-1	10
O=C(CN(c1ccccc1)S(=O)(=O)c1ccccc1)N1CCOCC1	0	12	0	0	/	/
COc1cc2nc(CN3CCCC3c3nccs3)nc(N)c2cc1OC (configuration not stated)	64*	30	0	0	61*	99*
O=C(COc1ccc(Br)cc1)NCc1nc(-c2ccc(Cl)cc2)no1	56*	-6	0	0	-17	-6
Cc1ccccc1C(=O)Nc1ccc2c(c1)C(=O)NCCO2	51*	-4	0	0	-5	-5
